Screens (PubChem)
POLB inh: inhibitors of human DNA polymerase beta; P06746; Pol beta primer extension/strand displacement, fluorescence kinetic; Potency, µM (top dose mostly 114 µM), actives largely listed as inhibitors; 340,000 compounds, 1.3% hits
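Curves were derived by four-parameter Hill fits of normalized qHTS data. The kinetic fluorescent primer-extension read was taken at 0 and 10 min after 50 nM substrate, following a 15 min room-temperature preincubation of 10 nM enzyme with compounds.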
WRN inhibitor: WRN helicase (human) inhibition; Q14191; WRN helicase unwinding, fluorescent forked duplex, kinetic; Potency, µM (top dose mostly 114 µM), actives largely listed as inhibitors; 360,000 compounds, 0.46% hits; further: nearly all actives have a fitted effect of over 55% in size
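Kinetic fluorescence helicase assay: unwinding of a quenched forked DNA duplex (100 nM final) with 2 mM ATP final raises red fluorescence (525/598 nm). Compounds sat 15 min at room temperature with 20 nM WRN beforehand.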
Pol iota inh: inhibitors of human DNA polymerase iota; Potency, µM (top dose mostly 115 µM), hits mostly inhibitors; Q9UNA4; 390,000 compounds, 1% hits; Pol iota fluorescent replication assay, 10 min
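Fluorescent replication assay read twice, at 0 min and 10 min after adding 50 nM (final) substrate. Enzyme (10 nM) and compounds were first incubated 15 min at room temperature; enzyme-free buffer wells were negative controls.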
Pol eta inh: blocks human DNA polymerase eta activity; Potency, µM (doses to about 114 µM), hits mostly inhibitors; AID 588591; 390,000 compounds, 1.2% hits; recombinant Pol eta, fluorescent DNA replication assay; Q9Y253
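Pol eta at 10 nM preincubated with compounds 15 min at room temperature; reaction started with fluorescent substrate (50 nM final) and read kinetically at 0 and 10 min.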
Pol kappa inh: inhibitors of human DNA polymerase kappa. Q9UBT6. purified Pol kappa, fluorescent DNA synthesis assay, 10 min. Potency, µM (series often up to 107 µM), most hits filed as inhibitors. 400,000 compounds, 0.53% hits. AID 588579
Target sequence (Q9UBT6 whole entry, looked up): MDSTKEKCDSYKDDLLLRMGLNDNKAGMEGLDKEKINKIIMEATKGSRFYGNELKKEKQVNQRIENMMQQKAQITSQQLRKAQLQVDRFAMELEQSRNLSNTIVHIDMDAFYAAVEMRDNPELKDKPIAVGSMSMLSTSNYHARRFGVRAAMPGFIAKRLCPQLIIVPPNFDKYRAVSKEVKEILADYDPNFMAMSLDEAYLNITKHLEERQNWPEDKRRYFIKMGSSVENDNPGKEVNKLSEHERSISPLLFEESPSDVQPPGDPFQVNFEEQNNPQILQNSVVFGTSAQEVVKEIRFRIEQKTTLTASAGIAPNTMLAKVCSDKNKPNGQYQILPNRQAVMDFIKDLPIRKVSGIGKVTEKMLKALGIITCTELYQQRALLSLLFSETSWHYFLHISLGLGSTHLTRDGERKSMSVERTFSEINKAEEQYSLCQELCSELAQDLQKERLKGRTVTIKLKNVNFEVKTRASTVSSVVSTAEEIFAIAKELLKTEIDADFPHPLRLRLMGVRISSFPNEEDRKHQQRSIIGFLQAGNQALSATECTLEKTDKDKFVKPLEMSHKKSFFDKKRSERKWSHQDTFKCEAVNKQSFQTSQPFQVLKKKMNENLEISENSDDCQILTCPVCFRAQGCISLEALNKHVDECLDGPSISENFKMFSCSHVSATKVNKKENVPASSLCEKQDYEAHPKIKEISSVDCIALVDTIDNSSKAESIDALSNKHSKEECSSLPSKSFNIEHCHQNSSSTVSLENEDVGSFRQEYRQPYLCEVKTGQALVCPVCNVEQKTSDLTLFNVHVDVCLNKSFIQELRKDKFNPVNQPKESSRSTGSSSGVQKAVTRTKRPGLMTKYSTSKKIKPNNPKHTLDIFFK
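Here, compound and 10 nM enzyme are combined for 15 min at room temperature; adding 50 nM substrate (final) starts DNA synthesis, tracked by fluorescence at 0 and 10 min against buffer-only wells.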
FEN1 inh: blocks human flap endonuclease 1; Recombinant FEN1 flap cleavage, fluorescence, 15 min; 390,000 compounds, 0.35% hits; Potency, µM (top dose mostly 114 µM), most hits filed as inhibitors; further: nearly all actives have a fitted effect of over 65% in size
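Potency values derive from four-parameter Hill fits of normalized qHTS data. The reaction used 10 nM FEN1 preincubated 15 min at room temperature with compound, then 50 nM DNA substrate, read at 0 and 15 min.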
A number is an active result; . = inactive; ? = inconclusive; / = not tested or not shown; [ ] = remark or other dose. Shown are actives, neighbours in structure and some others; about 2.4% of the full set was active somewhere. The call rests on the fitted dose curve; in most records, active means well fitted curve in the direction sought with a large enough effect; inconclusive means small, poorly fitted or top-dose-only effect, or another doubt; inactive means no such curve, though single readings can be large; an effect the other way counts as inactive or inconclusive.

SMILES	POLB inh	WRN inhibitor	Pol iota inh	Pol eta inh	Pol kappa inh	FEN1 inh
Cc1[nH]c2ccccc2c1C1=CC(=O)C=CC1=O	/	56µM	?	?	.	.
O=C(/C=C/c1ccco1)NC(=S)Nc1ccccc1N1CCOCC1	.	.	.	.	.	?
COC(=O)CC1[C@@]2(C)C[C@]34OC5(C)OC6(C7CC(=O)OC(c8ccoc8)[C@]7(C)CCC6(O5)[C@]13C)C(OC(C)=O)[C@]4(OC(C)=O)C2OC(C)=O (stereo partly specified)	/	/	/	/	.	/
O=C(O)c1cccc(-n2sc3ccccc3c2=O)c1	/	.[11.6 µM]	?	.	.	20µM
O=C(NCc1ccco1)c1sc(=S)n2c1[nH]c(=O)c1ccccc12	50µM	?	?	22µM	?	?
Cc1nn(CC(=O)N(C)Cc2ccc(F)cc2)c(C)c1[N+](=O)[O-]	0.18µM	.	.	.	.	.
c1cncc(-c2nn3c(Cn4nnc5ccccc54)nnc3s2)c1	.	.	.	.	.	.
CCOc1ccc(CCNC(=O)Cn2c(=O)c3cccn3c3cccnc32)cc1	100µM	.	.	.	.	.
COc1ccc(S(=O)(=O)N(C)C)cc1NC(=O)Cc1ccc(S(=O)(=O)N2CCOCC2)s1	/	.	.	.	.	.
CC(=O)/C(=C\c1ccccc1)CC(=O)O	/	/	/	/	.	/
COC(=O)/C=C1\SC(=Nc2ccc(OC)cc2)NC1=O	.	.	.	.	.	.
N#CCC(=O)c1sccc1-n1cccc1	.	?	?	.	79.4µM	.
Cc1nc2cc(NC(=O)NCCCO)ccc2o1	.	.	.	.	.	.
Cc1cccc(N2C(=O)CSC2c2cccnc2)c1 (stereo unspecified)	100µM	.	.	.	.	.
Oc1cccc(C=Nc2cccc3ccccc23)c1O	8.9µM	.[11.6 µM]	11µM	.	35µM	?
S=c1[nH]nc(COc2ccccc2)n1/N=C/C=C/c1ccccc1	.	.	.	.	.	.
CC(=O)C1(O)Cc2c(O)c3c(c(O)c2C(OC2CC(N)C(O)C(C)O2)C1)C(=O)c1c(O)cccc1C3=O (stereo unspecified)	/	/	?	/	7.1µM	?
CC(C)c1ccc(NC(=O)c2cc3c([nH]c2=O)CC(C)(C)CC3=O)cc1	/	/	.	/	.	.
O=C(NNC(=O)c1ccccc1Cl)c1ccccc1Cl	89µM	.	.	.	.	.
CCCOC(=O)c1cc(-c2ccc(/C=C3/C(=O)N(C)C(=O)C(C#N)=C3C)o2)ccc1Cl	/	.[11.6 µM]	?	25µM	.	.
COc1ccc(-c2nc3cnc(OC)nc3n(C)c2=O)cc1	/	/	/	/	.	/
COc1ccc(CNc2ccnc(-c3c(C)noc3C)n2)c(OC)c1	/	/	/	/	.	/
Cc1cc(-c2ccc(N=Nc3c(S(=O)(=O)O)cc4cc(S(=O)(=O)O)cc(N)c4c3O)c(C)c2)ccc1N=Nc1c(S(=O)(=O)O)cc2cc(S(=O)(=O)O)cc(N)c2c1O	/	/	/	/	0.89µM	/
COc1cc2sc3cc(NCC[C@@H]4CCCN4C)ccc3c(=O)c2cc1OC	/	?	?	?	?	22.4µM
C[C@]12C=CC(=O)C=C1CCC1C2C(=O)C[C@]2(C)C1CC[C@]2(O)C(=O)CO (stereo partly specified)	/	/	/	/	.	/
SMILES	POLB inh	WRN inhibitor	Pol iota inh	Pol eta inh	Pol kappa inh	FEN1 inh
COCc1cc(C)nc(N/N=C/c2ccc(-c3ccc(C(=O)O)c(Cl)c3)o2)c1C#N	22.4µM	/	/	/	/	/
CCN1C(Br)=CCc2ccccc21	/	/	.	/	.	.
COc1cccc(/C=C2/CN(C)CC3=C2OC(N)=C(C#N)C3c2cccc(OC)c2)c1 (stereo unspecified)	.	79µM	.	.	.	?
Cc1nnc(Sc2cc(NCCO)c([N+](=O)[O-])c3nonc23)s1	.	.[11.6 µM]	?	?	.	39.8µM
COc1cccc(-c2nnc(NC(=O)Cc3cccs3)s2)c1	20µM	.	.	?	.	.
O=C(NCc1ccco1)/C(=C\c1ccco1)NC(=O)c1cccs1	22.4µM	.	.	.	.	.
O=C(Cc1ccc(OCC2CCCCC2)cc1)NO	/	/	.	/	.	.
COc1ccccc1CNC(=O)C1CCN(C2=NS(=O)(=O)C(c3ccc(C)c(C)c3)=C2C)CC1	?	/	89µM	.	.	.
Cc1cccc(NC(=O)CSc2nc(NS(=O)(=O)c3ccccc3)cc(=O)[nH]2)c1	31.6µM	.	?	.	.	.
COc1ccc(N2Cc3cccc(C(=O)Nc4ccc(C)c(C)c4)c3C2=O)cc1	11µM	/	?	.	.	.
COc1cc(/C=N/NC(=O)c2ccc3c(c2)OCO3)ccc1O	?	.	.	.	.	.
